Experimental data from the OligoGym collection.

target: CDC42SE1; assay: pooled miR-30 sensor sort-seq; sequence = guide strand; settings: shRNA
Note: reference of the scale not given here.

Row | Sequence | sensor-assay potency score (higher = more potent)
1 | TTTCTCTACCACACAGCAGCCC | -0.51
2 | TTGGATCTCATCTGCTCCTGAA | -0.616
3 | TGGGGTTTCTCTACCACACAGC | -1.01
4 | TTGCTCCATGGCCTATCTCGGT | -1.82
5 | TTCTCTTCTTCTTCGGCTGGGG | -0.102
6 | TGCTCCATGGCCTATCTCGGTT | -1.52
7 | TCTTCTTCTTCGGCTGGGGTTT | -1.24
8 | TGAACTGCACCTGTCATGGCAA | -0.419
9 | TCATCTGCTCCTGAACTGCACC | -1.23

target: CDCA7L; assay: as above; settings: shRNA

Row | Sequence | sensor-assay potency score (higher = more potent)
10 | TCGCACACCACAGCAACCCTGG | -0.788
11 | TAAAAATTCTTCTTAGCTCTTC | 0.664
12 | TTCTGTATAAAAACACAACTGT | -0.22
13 | TAGCCTTATCTTCTTCTTCATC | -1.31
14 | TTCGGTGATATCCTCCACTGGC | 0.00353
15 | TATACGGTGACGTCGTCTGTAC | -0.513
16 | TTTTCTAAGTCCTCTTCGGTGA | 0.0411
17 | TAGTGAGTCAAAACTATCGCAG | -0.978
18 | AAACTCTTCATCATCACTGGGG | 0.515
19 | TATCATAGATTTTATCTCGAAC | -0.423
20 | TAGACCTGCTTCTTCTAGGGGT | 0.0946
